Data as given in PubChem BioAssay.
Calls of active or inactive are those of the source.

How the values were obtained:
[1] = system: Wnt5a (protein binding on small-molecule microarray); assay: Wnt5a binders on small-molecule microarray, primary screen, biophysical, 635/667 nm fluorescence (AID 1142); conditions: 635 nm fluorescence, higher = more signal;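 further: fluorescence read at 667 nm with signal to noise per printed feature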
[2] = cell viability in Huh7 cells, primary screen, cytotoxicity control for HCV replication inhibitor project, CellTiter-Glo luminescence, basal, 48 h (AID 1143); conditions: Huh7 HCV replicon, higher = more signal, called active from +8 up or from −8 down;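 further: Huh7 hepatoma cells carrying a hepatitis C replication reporter with no stimulus; test concentration not given here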
[3] = CREB reporter modulators without forskolin, primary screen, cell-based, PC12, CRE-LacZ reporter, unstimulated (AID 1145); conditions: no forskolin, luminescence, 4.5 h, higher = more signal, called active from +8 up or from −8 down
[4] = CREB reporter modulators under forskolin, primary screen, cell-based, PC12, CRE-LacZ reporter, forskolin-stimulated (AID 1146); conditions: luminescence, 4.5 h, higher = more signal, called active from +8 up or from −8 down;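 further: PC12 cells with 6xCRE LacZ reporter stimulated by forskolin 10 µM; beta-galactosidase reporter signal reflecting CREB driven transcription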
[5] = molecular target: Streptavidin (Streptomyces avidinii) (UniProt P22629); assay: streptavidin binders on small-molecule microarray, primary screen, artefact control for SMM compound annotation, biophysical, 635/667 nm fluorescence (AID 1147); conditions: streptavidin binding, higher = more signal;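 further: signal reflects streptavidin binding to arrayed compounds as a control protein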
[6] = small-molecule binders of probe aInhba, primary screen, biochemical, small-molecule microarray, 635/667 nm fluorescence (AID 1148); conditions: higher = more signal;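 further: score merges 667nm spot fluorescence with signal-to-noise for antibody binding to printed compounds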
Torsin-1A (Homo sapiens) [7] = molecular target: Torsin-1A (Homo sapiens) (UniProt O14656); assay: torsin A binders from cell lysate, primary screen, small-molecule microarray, wild-type, 635/667 nm (AID 1149); conditions: COS7 hTOR1A-WT lysate, 635 nm fluorescence, higher = more signal
Torsin-1A (Homo sapiens) [8] = molecular target: Torsin-1A (Homo sapiens) (UniProt O14656); assay: small-molecule binders of mutant TOR1A in lysate, primary screen, cell lysate, small-molecule microarray, COS7 lysate, 635/667 nm fluorescence (AID 1150); conditions: COS7 hTOR1A mutant lysate, 635 nm fluorescence, higher = more signal;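 further: score pools 667 nm emission and signal to noise measuring lysate protein binding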
[9] = system: Sonic hedgehog protein (Shh); assay: small-molecule binders of Shh protein, primary screen, biochemical, small-molecule microarray, 635/667 nm fluorescence (AID 1151); conditions: small-molecule microarray binding, 635 nm fluorescence; higher = more signal;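 further: Shh protein binding to compounds spotted on small-molecule microarray slides; score combines spot fluorescence intensity with signal-to-noise across triplicate slides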
[10] = E. coli DRC41 culture turbidity changes, primary screen, E. coli filamentation inducer project, strain DRC41, OD650, 48 h (AID 1152);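 further: E. coli MC1000 strain DRC41 lacking acrAB efflux pump and sulA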; conditions: E. coli DRC41 (acrAB sulA), higher = more signal, called active from +8 up or from −8 down
[11] = small-molecule binders of probe aLefty1, primary screen, biochemical, small-molecule microarray, 635/667 nm fluorescence (AID 1153); conditions: higher = more signal;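 further: score merges spot fluorescence with signal-to-noise ratio from the scanned slide images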
[12] = PSAC antagonists in infected red cells, primary screen, cell-based, P. falciparum Indochina, OD700, 1 h (AID 1154); conditions: P. falciparum Indochina infected RBC osmotic lysis, higher = more signal, called active from +8 up or from −8 down
[13] = PSAC antagonists in infected red cells, primary screen, cell-based, P. falciparum Indochina, OD700, 2 h (AID 1155);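 further: lysis reports solute entry through the parasite surface anion channel PSAC; channel blockers reduce lysis of infected cells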; conditions: P. falciparum Indochina infected erythrocytes, osmotic lysis OD700; higher = more signal, called active from +8 up or from −8 down
[14] = osmotic lysis modulators in infected erythrocytes, primary screen, PSAC antagonist project, cell-based, P. falciparum Indochina, OD700, 3 h (AID 1156); conditions: higher = more signal, called active from +8 up or from −8 down
[15] = PSAC antagonists in infected red cells, primary screen, cell-based, P. falciparum Indochina, OD700, 18 h (AID 1157); conditions: P. falciparum Indochina infected erythrocytes, osmotic lysis OD700, 18 h; higher = more signal, called active from +8 up or from −8 down
[16] = modulators of S6 phosphorylation in cells, primary screen, cell-based, A549, cytoblot, luminescence, serum-stimulated (AID 1158); conditions: A549 phospho-S6 cytoblot, 5 h, higher = more signal;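 further: serum-stimulated A549 lung adenocarcinoma cells; signal is phosphorylated S6 detected by cytoblot immunostaining with HRP secondary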
[17] = molecular target: NADPH oxidase 2 (Homo sapiens) (UniProt P04839); assay: NOX2-dependent H2O2 signal modulators, primary screen, NOX inhibitor project, cell-based, HEK293-NOX2, PMA-stimulated, Amplex Red fluorescence (AID 1159); conditions: 45 min, higher = more signal, called active from +8 up or from −8 down; further: test concentration not given here
[18] = molecular target: NADPH oxidase 4 (Homo sapiens) (UniProt Q9NPH5); assay: NOX4-dependent H2O2 signal modulators, primary screen, NOX inhibitor project, cell-based, HEK293-NOX4, tetracycline-induced, Amplex Red fluorescence (AID 1160); conditions: 45 min, higher = more signal, called active from +8 up or from −8 down
[19] = molecular target: NADPH oxidase 5 (Homo sapiens) (UniProt Q96PH1); assay: NOX5-dependent H2O2 signal modulators, primary screen, NOX inhibitor project, cell-based, HEK293-NOX5, Amplex Red fluorescence (AID 1161); conditions: HEK293-NOX5, ionomycin, 45 min, higher = more signal
[20] = A549 cell viability effects, profiling panel, calcein-AM fluorescence, 48 h, basal (AID 1162); conditions: higher = more signal; further: test concentration not given here

Sequence of Torsin-1A (Homo sapiens) (O14656 whole entry, looked up): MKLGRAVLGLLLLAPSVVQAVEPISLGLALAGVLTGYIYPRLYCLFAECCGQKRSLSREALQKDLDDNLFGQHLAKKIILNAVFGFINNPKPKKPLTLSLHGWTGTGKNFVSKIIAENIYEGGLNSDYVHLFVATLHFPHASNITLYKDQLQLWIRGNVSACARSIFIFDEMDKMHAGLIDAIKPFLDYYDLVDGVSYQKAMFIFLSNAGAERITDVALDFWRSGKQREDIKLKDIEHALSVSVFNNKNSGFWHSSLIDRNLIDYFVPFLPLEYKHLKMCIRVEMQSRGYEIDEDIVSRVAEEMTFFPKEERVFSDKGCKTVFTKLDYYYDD
Sequence of NADPH oxidase 2 (Homo sapiens) (P04839 whole entry, looked up): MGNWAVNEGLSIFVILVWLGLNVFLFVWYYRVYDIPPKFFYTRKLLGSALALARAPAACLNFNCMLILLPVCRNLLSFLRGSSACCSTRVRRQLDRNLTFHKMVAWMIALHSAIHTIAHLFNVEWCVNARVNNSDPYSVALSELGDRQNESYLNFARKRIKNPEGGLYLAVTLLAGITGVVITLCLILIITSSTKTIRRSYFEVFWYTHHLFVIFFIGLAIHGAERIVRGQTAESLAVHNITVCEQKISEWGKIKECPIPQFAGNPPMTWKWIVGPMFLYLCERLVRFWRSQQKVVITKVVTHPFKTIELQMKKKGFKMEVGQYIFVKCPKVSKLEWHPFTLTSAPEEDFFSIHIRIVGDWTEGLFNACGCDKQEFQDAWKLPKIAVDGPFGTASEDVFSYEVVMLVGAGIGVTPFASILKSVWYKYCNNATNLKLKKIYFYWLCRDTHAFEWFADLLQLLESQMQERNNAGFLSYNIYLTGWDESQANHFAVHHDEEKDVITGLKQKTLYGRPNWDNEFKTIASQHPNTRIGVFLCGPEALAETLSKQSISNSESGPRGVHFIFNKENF
Sequence of NADPH oxidase 4 (Homo sapiens) (Q9NPH5 whole entry, looked up): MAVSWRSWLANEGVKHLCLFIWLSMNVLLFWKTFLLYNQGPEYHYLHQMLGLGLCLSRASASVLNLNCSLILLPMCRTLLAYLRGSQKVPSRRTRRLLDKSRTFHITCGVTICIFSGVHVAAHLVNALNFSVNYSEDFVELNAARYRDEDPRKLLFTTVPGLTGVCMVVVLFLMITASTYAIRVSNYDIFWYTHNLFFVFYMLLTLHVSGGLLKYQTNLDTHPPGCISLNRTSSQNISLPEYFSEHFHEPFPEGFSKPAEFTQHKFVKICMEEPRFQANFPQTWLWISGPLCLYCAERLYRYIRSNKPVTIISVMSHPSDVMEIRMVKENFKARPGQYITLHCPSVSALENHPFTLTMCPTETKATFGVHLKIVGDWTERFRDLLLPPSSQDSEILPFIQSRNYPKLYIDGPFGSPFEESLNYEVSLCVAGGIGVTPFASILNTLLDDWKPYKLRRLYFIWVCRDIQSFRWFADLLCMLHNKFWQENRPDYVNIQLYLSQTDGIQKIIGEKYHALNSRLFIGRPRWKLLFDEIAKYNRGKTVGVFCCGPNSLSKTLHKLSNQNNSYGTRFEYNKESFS
Sequence of Streptavidin (Streptomyces avidinii) (P22629 whole entry, looked up): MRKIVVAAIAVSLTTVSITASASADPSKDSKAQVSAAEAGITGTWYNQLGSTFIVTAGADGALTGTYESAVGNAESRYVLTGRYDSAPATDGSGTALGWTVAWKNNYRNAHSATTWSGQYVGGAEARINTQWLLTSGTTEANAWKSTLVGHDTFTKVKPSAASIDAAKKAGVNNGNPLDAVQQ
Sequence of NADPH oxidase 5 (Homo sapiens) (Q96PH1 whole entry, looked up): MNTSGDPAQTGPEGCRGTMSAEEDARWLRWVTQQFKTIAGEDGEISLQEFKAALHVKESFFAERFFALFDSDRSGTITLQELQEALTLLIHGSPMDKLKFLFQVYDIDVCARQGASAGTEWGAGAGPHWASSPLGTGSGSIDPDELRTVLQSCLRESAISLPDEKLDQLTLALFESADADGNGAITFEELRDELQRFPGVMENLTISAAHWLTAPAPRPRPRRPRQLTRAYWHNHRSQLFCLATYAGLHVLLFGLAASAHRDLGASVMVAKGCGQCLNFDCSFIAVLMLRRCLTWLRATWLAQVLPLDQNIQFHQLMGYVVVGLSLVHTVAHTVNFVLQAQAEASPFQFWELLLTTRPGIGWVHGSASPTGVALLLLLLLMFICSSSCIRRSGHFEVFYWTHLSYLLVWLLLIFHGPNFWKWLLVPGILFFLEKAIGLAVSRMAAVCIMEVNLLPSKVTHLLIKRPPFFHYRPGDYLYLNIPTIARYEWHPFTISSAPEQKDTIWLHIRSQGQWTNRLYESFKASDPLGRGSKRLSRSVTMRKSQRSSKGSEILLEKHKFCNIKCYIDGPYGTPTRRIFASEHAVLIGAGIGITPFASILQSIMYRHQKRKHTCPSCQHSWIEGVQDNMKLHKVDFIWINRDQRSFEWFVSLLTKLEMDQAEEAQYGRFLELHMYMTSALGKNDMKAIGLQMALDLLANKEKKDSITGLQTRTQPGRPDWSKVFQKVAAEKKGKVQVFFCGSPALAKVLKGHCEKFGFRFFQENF

| SMILES | composite z-score [1] | z-score [2] | z-score [3] | z-score [4] | composite z-score [5] | composite z-score [6] | composite z-score (Torsin-1A (Homo sapiens) [7]) | composite z-score (Torsin-1A (Homo sapiens) [8]) | composite z-score [9] | z-score [10] | composite z-score [11] | z-score [12] | z-score [13] | z-score [14] | z-score [15] | z-score [16] | z-score [17] | z-score [18] | z-score [19] | z-score [20] |
| --- | --- | --- | --- | --- | --- | --- | --- | --- | --- | --- | --- | --- | --- | --- | --- | --- | --- | --- | --- | --- |
| CCCCCN1CC=CC23O[C@@H]4/C=C\CCC(C)OC(=O)C4[C@H]2C(=O)N(CCCO)[C@@H]3C1=O (stereo not given in full) | 0.0429 | -1.37 (inactive) | 0.487 (inactive) | 0.213 (inactive) | -0.67 | -0.245 | 0.26 | -0.147 | -0.0977 | 1.5 (inactive) | -0.229 | -0.404 (inactive) | -0.0816 (inactive) | 0.787 (inactive) | 0.281 (inactive) | 0.0147 | 1.86 (inactive) | 0.381 (inactive) | 2.57 | -0.367 |
| [N-]=[N+]=NCc1ccccc1C[C@@]1(C(=O)O)N=C(c2ccc(OCCCO)cc2)O[C@@H]1c1ccccc1 | 0.0855 | -0.563 (inactive) | -0.137 (inactive) | 0.718 (inactive) | 0.246 | -0.0421 | -0.233 | 0.0019 | -0.515 | 0.706 (inactive) | -0.0654 | 15.1 (active) | 2.07 (inactive) | 0.912 (inactive) | 0.199 (inactive) | 0.218 | 1.07 (inactive) | 1.34 (inactive) | 1.48 | 0.349 |
| C=CCN1C(=O)[C@@]2(O[C@@H](CCO)[C@H]([Si](C)(C)c3ccc(OC)cc3)[C@H]2C)c2cc(N(C=O)c3ccccc3)ccc21 | 0.125 | -7.99 (inactive) | 16.9 (active) | -4.02 (inactive) | -0.387 | -0.0044 | 0.0589 | 0.0237 | 0.207 | 1.55 (inactive) | -0.16 | 24 (active) | 7.57 (inactive) | -0.599 (inactive) | 0.279 (inactive) | 0.183 | -0.477 (inactive) | 0.638 (inactive) | -0.174 | -3.16 |
| COc1ccc(C(=O)Nc2cccc(CN3C(=O)[C@@]4(O[C@@H](CCO)[C@H]([Si](C)(C)c5ccc(OC)cc5)[C@H]4C)c4ccccc43)c2)cc1 | 0.143 | -8.03 (active) | 4.03 (inactive) | -2.29 (inactive) | 0.182 | -0.0523 | 0.317 | 0.478 | 0.626 | 0.677 (inactive) | -0.0082 | 9.1 (active) | 1.27 (inactive) | -0.984 (inactive) | -0.11 (inactive) | 0.487 | -6.67 (inactive) | -2.83 (inactive) | -2.96 | -3.95 |
| CC(C)CCC[C@@H](C)[C@H]1CC[C@@]2(C)C3=C(CC[C@]12C)[C@@]1(C)CC[C@H](OC(=O)CCl)C(C)(C)C1CC3 (stereo not given in full) | 0.109 | -0.186 (inactive) | 1.3 (inactive) | -0.731 (inactive) | 0.0285 | -0.251 | 0.662 | 0.358 | 0.588 | 3.33 (inactive) | -0.194 | -0.0025 (inactive) | -0.116 (inactive) | -0.417 (inactive) | 0.01 (inactive) | 0.413 | -0.776 (inactive) | 0.446 (inactive) | 0.517 | 1.98 |
| CC(C)[Si](C#C[Si](C(C)C)(C(C)C)C(C)C)(O[C@H](C)c1cn([C@H](C)c2ccccc2)nn1)C(C)C | 0.0985 | -1.48 (inactive) | -0.332 (inactive) | -1.59 (inactive) | 0.434 | -0.0209 | 0.144 | 0.477 | 1.14 | 2.49 (inactive) | 0.241 | 0.792 (inactive) | -0.533 (inactive) | -0.926 (inactive) | -1.01 (inactive) | 0.728 | 0.586 (inactive) | 0.587 (inactive) | 0.265 | 2.27 |
| O=C(O)[C@H]1C[C@H]2C(=O)N[C@@H](Cc3ccccc3)C(=O)N2[C@H]1c1ccc(O)cc1 | 0.0525 | -0.423 (inactive) | 0.826 (inactive) | -0.83 (inactive) | -0.0681 | 0.0228 | 0.563 | 0.458 | 1.24 | 0.763 (inactive) | -0.0162 | 2.03 (inactive) | -0.0251 (inactive) | -7.14 (inactive) | -0.139 (inactive) | 0.432 | 1.53 (inactive) | 1.42 (inactive) | 2.01 | -0.315 |
| C=C(CCCC)/C(=C/C[C@@H](OC(=O)c1ccncc1)c1ccc(OCCO)cc1)c1cnc2ccccc2c1 | 0.826 | -1.93 (inactive) | 13.4 (active) | -0.929 (inactive) | 1.72 | 0.108 | 0.546 | 0.653 | 2.1 | 1.21 (inactive) | 0.199 | 26.2 (active) | 9.47 (active) | 1.54 (inactive) | 1.39 (inactive) | -0.175 | -1.06 (inactive) | -1.43 (inactive) | -0.922 | 0.4 |
| COCCOC(=O)N1C(=O)[C@@]2(c3cc(C#CCNC(N)=O)ccc31)[C@H](C(=O)NC[C@H](O)c1ccccc1)[C@H]1C(=O)O[C@H](c3ccccc3)[C@H](c3ccccc3)N1[C@@H]2c1ccc(O)cc1 | 0.226 | -1.19 (inactive) | -1.02 (inactive) | -0.899 (inactive) | 0.0489 | -0.128 | 0.397 | 0.393 | 0.746 | 2.05 (inactive) | -0.196 | 0.532 (inactive) | -1.33 (inactive) | 0.527 (inactive) | -1.55 (inactive) | 1.57 | 1.46 (inactive) | 0.692 (inactive) | 0.776 | 0.834 |
